# Reference: PubChem BioAssay (NCATS)
# Unmarked numbers belong to inactive results. Inconclusive results are not listed. Entries that show only a call come without a potency. The source made the active and inactive calls. Unless noted, calls come from the whole dose curve; as a rule, active = well fitted curve in the direction sought with a large enough effect; inconclusive = small, poorly fitted or top-dose-only effect, or another doubt; inactive = no such curve, though single readings can be large; an effect the other way counts as inactive or inconclusive.
# Columns and labels:
# [1] = target: Cytochrome P450 1A2 (Homo sapiens) (UniProt P05177); experiment: p450-cyp1a2 (AID 410; calls by dose curve; note: potency is the fitted concentration of half-maximal effect)
# Sequence of Cytochrome P450 1A2 (Homo sapiens) (P05177 whole entry, looked up): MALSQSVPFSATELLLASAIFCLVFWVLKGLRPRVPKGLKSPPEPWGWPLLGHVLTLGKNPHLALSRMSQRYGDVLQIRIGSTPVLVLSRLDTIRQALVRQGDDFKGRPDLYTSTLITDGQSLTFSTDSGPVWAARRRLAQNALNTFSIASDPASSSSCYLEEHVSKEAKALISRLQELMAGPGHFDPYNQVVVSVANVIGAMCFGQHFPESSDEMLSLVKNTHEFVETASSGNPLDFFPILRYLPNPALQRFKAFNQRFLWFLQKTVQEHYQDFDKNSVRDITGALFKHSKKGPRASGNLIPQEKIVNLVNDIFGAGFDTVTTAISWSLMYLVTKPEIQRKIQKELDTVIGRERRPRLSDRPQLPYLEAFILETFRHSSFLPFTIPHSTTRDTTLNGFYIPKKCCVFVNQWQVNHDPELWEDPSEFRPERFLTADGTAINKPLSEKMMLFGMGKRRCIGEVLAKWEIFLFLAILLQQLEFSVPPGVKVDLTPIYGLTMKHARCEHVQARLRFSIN
# How it was run: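 Inhibition was calculated relative to 57 uM furafylline (full inhibition). The reaction used human CYP1A2 at 20nM with Luciferin-ME at its Km, 100uM, driven by an NADPH-regenerating system for 60 min at room temperature.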
# [2] = target: Glucocorticoid receptor (Homo sapiens) (UniProt P04150); experiment: GR-GFP Redistribution (AID 450;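 active = compounds whose dose series gives a full or clear partial fitted curve of increased nuclear translocation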; note: potency is the fitted concentration of half-maximal effect)
# Sequence of Glucocorticoid receptor (Homo sapiens) (P04150 whole entry, looked up, the tested form may be a part): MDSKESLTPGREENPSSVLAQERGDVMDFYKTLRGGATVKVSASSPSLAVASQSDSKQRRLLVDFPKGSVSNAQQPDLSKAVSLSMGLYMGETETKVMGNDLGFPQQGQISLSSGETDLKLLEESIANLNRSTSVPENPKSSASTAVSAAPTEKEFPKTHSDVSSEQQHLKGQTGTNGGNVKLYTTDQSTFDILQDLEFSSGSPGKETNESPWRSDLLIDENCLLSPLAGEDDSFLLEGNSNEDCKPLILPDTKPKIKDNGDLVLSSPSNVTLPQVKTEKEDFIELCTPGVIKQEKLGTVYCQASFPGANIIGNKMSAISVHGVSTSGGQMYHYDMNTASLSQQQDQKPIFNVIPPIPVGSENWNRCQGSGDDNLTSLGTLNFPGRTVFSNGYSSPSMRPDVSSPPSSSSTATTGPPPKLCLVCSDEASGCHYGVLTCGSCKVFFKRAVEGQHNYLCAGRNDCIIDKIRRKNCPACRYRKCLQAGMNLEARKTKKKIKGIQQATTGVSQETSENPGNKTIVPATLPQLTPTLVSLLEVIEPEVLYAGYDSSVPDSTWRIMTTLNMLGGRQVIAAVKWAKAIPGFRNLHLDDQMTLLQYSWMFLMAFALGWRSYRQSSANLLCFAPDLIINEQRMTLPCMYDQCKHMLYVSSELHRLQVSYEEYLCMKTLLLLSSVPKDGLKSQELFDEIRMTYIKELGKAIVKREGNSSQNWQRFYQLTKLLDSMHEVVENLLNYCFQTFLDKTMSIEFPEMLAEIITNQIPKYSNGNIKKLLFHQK
# [3] = target: Glucocorticoid receptor (Homo sapiens) (UniProt P04150); experiment: GR-EFC Redistribution (AID 451; calls by dose curve; note: potency is the fitted concentration of half-maximal effect); conditions: CHO-K1 GR-EFC translocation, beta-gal luminescence, 2 h
# How it was run: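 CHO-K1 cells stably expressing nuclear-localized β-gal enzyme acceptor and GR fused C-terminally to the enzyme donor fragment; ligand-driven nuclear translocation restores β-gal by complementation. Compounds titrated up to 46 uM final, 2 h at 37 °C; luminescence read.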
# [4] = target: Mitogen-activated protein kinase 10 (Mus musculus) (UniProt Q61831); experiment: JNK3 AlphaScreen Assay (AID 530; active = well fitted curve in either direction with a large enough effect, not every such curve was filed as active;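 note: kinase came from lysate of stimulated human HepG2 cells; signal reports phosphorylation of biotinylated GST-cJun 1-79 at Ser73 with 10 µM ATP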)
# How it was run: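 JNK3 came from HepG2 lysates pre-activated with IL-1beta and TNF-alpha and phosphorylated biotinylated GST-cJun (1-79) at 10 uM ATP, pH 7.6, room temperature. Compounds were titrated. AlphaScreen signal used anti-phospho-cJun (Ser73) antibody.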
# [5] = target: 3',5'-cyclic-AMP phosphodiesterase 4B (Homo sapiens) (UniProt Q07343); experiment: qHTS Assay for Inhibitors of PDE-IV (AID 607; active = well fitted activation curve with a large enough effect in the main read-out, with a control signal flat, not every such curve was filed as active)
# Sequence of 3',5'-cyclic-AMP phosphodiesterase 4B (Homo sapiens) (Q07343 whole entry, looked up): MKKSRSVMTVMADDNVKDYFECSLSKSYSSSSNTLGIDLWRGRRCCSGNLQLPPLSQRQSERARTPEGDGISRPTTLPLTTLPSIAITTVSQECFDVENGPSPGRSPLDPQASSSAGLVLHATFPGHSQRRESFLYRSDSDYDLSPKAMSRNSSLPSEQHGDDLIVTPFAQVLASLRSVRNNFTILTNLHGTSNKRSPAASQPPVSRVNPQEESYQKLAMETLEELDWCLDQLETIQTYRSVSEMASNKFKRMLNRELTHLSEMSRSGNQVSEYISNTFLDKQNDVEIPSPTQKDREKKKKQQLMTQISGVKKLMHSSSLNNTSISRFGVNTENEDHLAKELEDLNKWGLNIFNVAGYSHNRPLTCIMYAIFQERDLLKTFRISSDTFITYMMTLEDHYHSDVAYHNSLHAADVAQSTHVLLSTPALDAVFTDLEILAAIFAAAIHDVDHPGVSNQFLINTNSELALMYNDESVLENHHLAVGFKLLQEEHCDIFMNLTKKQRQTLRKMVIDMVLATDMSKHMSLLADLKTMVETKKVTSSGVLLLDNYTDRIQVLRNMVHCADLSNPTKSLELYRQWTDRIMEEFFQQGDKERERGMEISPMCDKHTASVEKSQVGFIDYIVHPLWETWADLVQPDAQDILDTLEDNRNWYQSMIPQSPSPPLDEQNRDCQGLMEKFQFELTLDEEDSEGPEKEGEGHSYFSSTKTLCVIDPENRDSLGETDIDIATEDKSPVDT
# How it was run: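 The readout is membrane depolarisation from a cAMP-sensing CNG channel, detected with a potential dye at ex 535/em 590. Cells were HEK293-derived (endogenous PDE-IV) at 1000 cells/well, titrated up to 22.9 uM final.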
# [6] = target: Cytochrome P450 2C19 (Homo sapiens) (UniProt P33261); experiment: qHTS Assay for Inhibitors and Substrates of Cytochrome P450 2C19 (AID 899); note: potency is the fitted concentration of half-maximal effect; nearly all actives have a fitted effect of over 60% in size
# Sequence of Cytochrome P450 2C19 (Homo sapiens) (P33261 whole entry, looked up): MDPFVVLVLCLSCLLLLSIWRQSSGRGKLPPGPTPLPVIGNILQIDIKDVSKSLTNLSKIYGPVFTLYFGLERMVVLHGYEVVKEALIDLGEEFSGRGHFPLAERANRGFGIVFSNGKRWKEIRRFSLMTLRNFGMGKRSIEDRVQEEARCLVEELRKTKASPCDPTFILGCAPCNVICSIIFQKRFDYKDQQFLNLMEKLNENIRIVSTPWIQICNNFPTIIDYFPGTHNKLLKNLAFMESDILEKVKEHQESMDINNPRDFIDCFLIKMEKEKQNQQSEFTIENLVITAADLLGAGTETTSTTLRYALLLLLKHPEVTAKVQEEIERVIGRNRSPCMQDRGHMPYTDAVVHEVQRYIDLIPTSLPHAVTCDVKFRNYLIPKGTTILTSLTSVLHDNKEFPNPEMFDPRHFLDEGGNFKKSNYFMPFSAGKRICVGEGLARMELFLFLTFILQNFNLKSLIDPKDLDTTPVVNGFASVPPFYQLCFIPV
# How it was run: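 NADPH-dependent conversion of Luciferin-H EGE (10uM, at KM) by 5nM enzyme in 50mM KPO4, 60 min at 37C following 10 min compound preincubation. Stopped with luciferin detection buffer; luminescence read after 20 min.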
# [7] = target: Ubiquitin carboxyl-terminal hydrolase 1 (Homo sapiens) (UniProt O94782); experiment: Inhibitors of USP1/UAF1: Pilot qHTS (AID 504865);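 note: rhodamine fluorescence freed from ubiquitin-rhodamine substrate followed over time; top concentration of the series differs between compounds; nearly all actives have a fitted effect of over 35% in size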
# Sequence of Ubiquitin carboxyl-terminal hydrolase 1 (Homo sapiens) (O94782 whole entry, looked up): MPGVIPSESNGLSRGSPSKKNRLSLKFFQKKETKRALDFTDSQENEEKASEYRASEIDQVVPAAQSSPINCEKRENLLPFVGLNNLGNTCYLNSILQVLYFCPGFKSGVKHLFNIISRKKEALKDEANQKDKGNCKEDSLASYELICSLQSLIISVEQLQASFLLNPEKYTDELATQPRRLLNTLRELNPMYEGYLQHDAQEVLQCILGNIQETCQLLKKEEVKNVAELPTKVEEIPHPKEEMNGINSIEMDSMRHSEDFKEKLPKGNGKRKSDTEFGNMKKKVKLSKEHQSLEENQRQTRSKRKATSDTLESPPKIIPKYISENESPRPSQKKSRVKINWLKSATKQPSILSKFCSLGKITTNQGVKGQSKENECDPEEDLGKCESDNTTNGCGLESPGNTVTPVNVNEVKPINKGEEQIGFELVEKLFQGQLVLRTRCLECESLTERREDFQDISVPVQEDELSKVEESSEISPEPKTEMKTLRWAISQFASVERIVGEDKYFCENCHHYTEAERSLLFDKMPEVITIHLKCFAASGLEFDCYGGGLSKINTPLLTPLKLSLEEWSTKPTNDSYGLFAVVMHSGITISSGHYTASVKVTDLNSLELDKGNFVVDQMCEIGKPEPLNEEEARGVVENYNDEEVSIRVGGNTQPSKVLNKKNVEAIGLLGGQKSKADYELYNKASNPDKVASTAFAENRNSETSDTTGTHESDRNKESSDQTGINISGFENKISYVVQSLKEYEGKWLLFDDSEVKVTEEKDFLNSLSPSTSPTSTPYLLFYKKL
# How it was run: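 USP1/UAF1 complex at 1 nM preincubated 15 min at room temperature with compound, then Ub-Rho substrate added at 150 nM final. Fluorescence (480/540 nm) read kinetically in 50 mM HEPES pH 7.8, 0.5 mM EDTA, 1 mM TCEP, 0.1 mg/ml BSA, 0.01% Tween-20.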
# [8] = target: DNA dC->dU-editing enzyme APOBEC-3G (Homo sapiens) (UniProt Q9HC16); experiment: qHTS for inhibitors of Vif-A3G interactions: Validation (AID 588379)
# Sequence of DNA dC->dU-editing enzyme APOBEC-3G (Homo sapiens) (Q9HC16 whole entry, looked up): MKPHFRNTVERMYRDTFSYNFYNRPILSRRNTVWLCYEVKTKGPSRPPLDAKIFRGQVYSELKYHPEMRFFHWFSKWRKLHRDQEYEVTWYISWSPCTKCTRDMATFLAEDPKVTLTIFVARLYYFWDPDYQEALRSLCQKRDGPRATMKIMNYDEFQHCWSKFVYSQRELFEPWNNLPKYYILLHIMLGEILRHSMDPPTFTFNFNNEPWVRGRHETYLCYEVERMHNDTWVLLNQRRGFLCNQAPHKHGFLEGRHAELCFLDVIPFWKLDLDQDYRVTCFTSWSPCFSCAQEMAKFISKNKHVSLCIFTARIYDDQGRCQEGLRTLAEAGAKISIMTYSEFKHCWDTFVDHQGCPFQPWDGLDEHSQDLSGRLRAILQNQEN
# How it was run: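 HeLa cells stably expressing Vif and A3G-eYFP, 700 cells/well, incubated overnight at 37 deg C, then exposed to compound overnight at 37 deg C. Inhibition of Vif-mediated degradation read as increased yellow fluorescence (Ex 488/Em 500-530) by laser-scanning cytometry.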
# [9] = target: Luciferin 4-monooxygenase (Photinus pyralis) (UniProt P08659); experiment: Biochemical firefly luciferase enzyme assay for NPC (AID 624030);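 note: purified P. pyralis luciferase at 10 nM with luciferin and ATP substrate; nearly all actives have a fitted effect of over 70% in size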
# Sequence of Luciferin 4-monooxygenase (Photinus pyralis) (P08659 whole entry, looked up): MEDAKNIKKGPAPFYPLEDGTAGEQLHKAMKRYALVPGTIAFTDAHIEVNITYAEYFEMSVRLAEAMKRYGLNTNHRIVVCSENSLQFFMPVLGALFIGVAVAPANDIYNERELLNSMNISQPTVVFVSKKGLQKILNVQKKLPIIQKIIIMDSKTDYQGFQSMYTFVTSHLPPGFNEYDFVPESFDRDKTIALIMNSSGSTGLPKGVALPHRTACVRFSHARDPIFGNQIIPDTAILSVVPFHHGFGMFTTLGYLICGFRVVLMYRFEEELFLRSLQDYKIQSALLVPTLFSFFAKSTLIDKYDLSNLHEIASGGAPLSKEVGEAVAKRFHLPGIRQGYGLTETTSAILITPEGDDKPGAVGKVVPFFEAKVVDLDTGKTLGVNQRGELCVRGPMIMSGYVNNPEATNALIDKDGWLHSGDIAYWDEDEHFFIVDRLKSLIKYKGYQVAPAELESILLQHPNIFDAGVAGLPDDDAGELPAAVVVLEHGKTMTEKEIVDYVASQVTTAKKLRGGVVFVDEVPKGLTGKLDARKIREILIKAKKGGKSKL
# How it was run: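 Counter-screen for direct inhibition of the luciferase enzyme by approved-drug library compounds, run at 10 nM enzyme in 50 mM Tris acetate (final). Luminescence was read within 5 min of enzyme-buffer addition and normalized to PTC124 versus DMSO (0%).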
# [10] = S16 Schwann cell viability assay (CellTiter-Glo assay) (AID 624031);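 note: native untransfected S16 rat Schwann cells; cellular ATP luminescence as a viability measure; nearly all actives have a fitted effect of over 70% in size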
# How it was run: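 Following overnight culture in 10% FBS DMEM, parental S16 rat Schwann cells are dosed for 24 h at 37 °C. Viability is read as CellTiter-Glo luminescence and expressed as % activity relative to DMSO (0%) and no-cell wells.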
# [11] = S16 Schwann cell PMP22 intronic element firefly luciferase assay (AID 624032); note: nearly all actives have a fitted effect of over 30% in size
# How it was run: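 Rat S16 Schwann cells stably carrying a PMP22 intronic element-driven Fluc reporter were seeded overnight, then exposed to compounds for 24 h at 37 °C. Luminescence was normalized to PTC124 (positive control) and DMSO (0% activity).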
# [12] = qHTS profiling for inhibitors of Plasmodium falciparum proliferation (AID 504749); note: nearly all actives have a fitted effect of over 60% in size; conditions: P. falciparum in erythrocytes, SYBR Green DNA, 72 h, at 28.7 µM (top of the series)
# How it was run: (§1)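 P. falciparum-infected erythrocytes (0.3% parasitemia, 2.5% hematocrit final) were exposed to compounds for 72 h at 37 C in 5% CO2, then lysed with SYBR Green buffer overnight at room temperature; parasite DNA fluorescence was normalized to artemisinin and DMSO controls.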
# 3D7 = experiment: as above; conditions: P. falciparum in erythrocytes, SYBR Green DNA, 72 h; series mostly up to 28.7 µM
# How it was run: as §1
# 7G8 = experiment: as above; conditions: P. falciparum in erythrocytes, SYBR Green DNA, 72 h; series mostly up to 28.7 µM
# How it was run: as §1
# AA1029 = experiment: as above; conditions: P. falciparum in erythrocytes, SYBR Green DNA, 72 h; series mostly up to 28.7 µM
# How it was run: as §1
# AS120 = experiment: as above; conditions: P. falciparum in erythrocytes, SYBR Green DNA, 72 h; series mostly up to 28.7 µM
# How it was run: as §1
# ATS189 = experiment: as above; conditions: P. falciparum in erythrocytes, SYBR Green DNA, 72 h; series mostly up to 28.7 µM
# How it was run: as §1
# ATS95 = experiment: as above; conditions: P. falciparum in erythrocytes, SYBR Green DNA, 72 h; series mostly up to 28.7 µM
# How it was run: as §1
# C2A = experiment: as above; conditions: P. falciparum in erythrocytes, SYBR Green DNA, 72 h; series mostly up to 28.7 µM
# How it was run: as §1
# CP185 = experiment: as above; conditions: P. falciparum in erythrocytes, SYBR Green DNA, 72 h; series mostly up to 28.7 µM
# How it was run: as §1
# CP191 = experiment: as above; conditions: P. falciparum in erythrocytes, SYBR Green DNA, 72 h; series mostly up to 28.7 µM
# How it was run: as §1
# CP192 = experiment: as above; conditions: P. falciparum in erythrocytes, SYBR Green DNA, 72 h; series mostly up to 28.7 µM
# How it was run: as §1
# CP194 = experiment: as above; conditions: P. falciparum in erythrocytes, SYBR Green DNA, 72 h; series mostly up to 28.7 µM
# How it was run: as §1
# CP201 = experiment: as above; conditions: P. falciparum in erythrocytes, SYBR Green DNA, 72 h; series mostly up to 28.7 µM
# How it was run: as §1
# CP203 = experiment: as above; conditions: P. falciparum in erythrocytes, SYBR Green DNA, 72 h; series mostly up to 28.7 µM
# How it was run: as §1
# CP211 = experiment: as above; conditions: P. falciparum in erythrocytes, SYBR Green DNA, 72 h; series mostly up to 28.7 µM
# How it was run: as §1
# CP215 = experiment: as above; conditions: P. falciparum in erythrocytes, SYBR Green DNA, 72 h; series mostly up to 28.7 µM
# How it was run: as §1
# CP217 = experiment: as above; conditions: P. falciparum in erythrocytes, SYBR Green DNA, 72 h; series mostly up to 28.7 µM
# How it was run: as §1
# CP237 = experiment: as above; conditions: P. falciparum in erythrocytes, SYBR Green DNA, 72 h; series mostly up to 28.7 µM
# How it was run: as §1
compound,measurement,setting,value
O=C(O)[C@H]1C[C@@H](CP(=O)(O)O)CCN1,Potency,[1],25.1 µM (active)
same,Potency,[2],> 46 µM
same,Potency,[3],> 46 µM
same,Potency,[4],inactive
same,Potency,[5],inactive
same,Potency,[6],7.94 µM (active)
same,Potency,[7],inactive
same,outcome,[8],inactive
same,Potency,[9],inactive
same,Potency,[10],inactive
same,Potency,[11],inactive
same,"activity, negative = inhibition",[12]; parasite line A,-7.9%
same,"activity, negative = inhibition",[12]; parasite line B,-2.91%
same,Potency,3D7,inactive
same,Potency,7G8,inactive
same,Potency,AA1029,inactive
same,Potency,AS120,inactive
same,Potency,ATS189,inactive
same,Potency,ATS95,inactive
same,Potency,C2A,inactive
same,Potency,CP185,inactive
same,Potency,CP191,inactive
same,Potency,CP192,inactive
same,Potency,CP194,inactive
same,Potency,CP201,inactive
same,Potency,CP203,inactive
same,Potency,CP211,inactive
same,Potency,CP215,inactive
same,Potency,CP217,inactive
same,Potency,CP237,inactive
